The campaign covered roughly 5,500 compounds. About 2,000 (36%) were called active. About 18% were inconclusive and are not listed. Rule as the data show it: active = normalized growth mostly below about 0.91 (no sharp cut-off); inconclusive = no clear call, values can overlap the other calls; inactive = mostly above about 0.92. Some of the results follow.
Test: chemical genetic growth profiling, strain panel (AID 1159580);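 also: tested at 20 µM; growth read once vehicle control cultures reached saturation at 30 °C; 1 = growth at the plate median or of vehicle wells; lower values mean less growth of the strain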
Conditions: growth OD

Measured: normalized growth

CCc1cc(C(N)=S)ccn1
inactive: S. cerevisiae deletion strains, locus YJR066W, strain TOR1, stronger effect = lower value 1 | S. cerevisiae deletion strains, locus YKL009W, strain mrt4, stronger effect = lower value 0.966 | S. cerevisiae deletion strains, locus YKL068W, stronger effect = lower value 0.975 | S. cerevisiae deletion strains, locus YKL085W, strain MDH1 (second series), stronger effect = lower value 0.964 | S. cerevisiae deletion strains, locus YKL085W, strain MDH1, stronger effect = lower value 0.964 | S. cerevisiae deletion strains, locus YKL160W, strain elf1, stronger effect = lower value 1.05 | S. cerevisiae deletion strains, locus YKL190W, strain CNB1, stronger effect = lower value 0.991 | S. cerevisiae deletion strains, locus YKR001C, strain vps1, stronger effect = lower value 0.955 | S. cerevisiae deletion strains, locus YKR026C, strain gcn3, stronger effect = lower value 1 | S. cerevisiae deletion strains, locus YKR091W, strain srl3, stronger effect = lower value 1.01 | S. cerevisiae deletion strains, locus YLL001W, strain dnm1, stronger effect = lower value 1.04 | S. cerevisiae deletion strains, locus YLL026W, stronger effect = lower value 1 | S. cerevisiae deletion strains, locus YLL041C, strain sdh2, stronger effect = lower value 1 | S. cerevisiae deletion strains, locus YLR027C, strain aat2, stronger effect = lower value 0.987 | S. cerevisiae deletion strains, locus YLR039C, strain RIC1, stronger effect = lower value 0.939 | S. cerevisiae deletion strains, locus YLR058C, strain SHM2, stronger effect = lower value 0.978 | S. cerevisiae deletion strains, locus YLR102C, strain apc9, stronger effect = lower value 0.994 | S. cerevisiae deletion strains, locus YLR113W, strain HOG1, stronger effect = lower value 1.04 | S. cerevisiae deletion strains, locus YLR221C, strain rsa3, stronger effect = lower value 1.02 | S. cerevisiae deletion strains, locus YLR258W, strain gsy2, stronger effect = lower value 1 | S. cerevisiae deletion strains, locus YLR262C, strain YPT6 (second series), stronger effect = lower value 1.04 | S. cerevisiae deletion strains, locus YLR262C, strain YPT6, stronger effect = lower value 0.937 | S. cerevisiae deletion strains, locus YLR268W, strain sec22, stronger effect = lower value 0.977 | S. cerevisiae deletion strains, locus YLR320W, strain mms22, stronger effect = lower value 1.04 | S. cerevisiae deletion strains, locus YLR330W, strain CHS5, stronger effect = lower value 0.984 | S. cerevisiae deletion strains, locus YLR342W, strain FKS1 (second series), stronger effect = lower value 1.03 | S. cerevisiae deletion strains, locus YLR342W, strain FKS1, stronger effect = lower value 1.01 | S. cerevisiae deletion strains, locus YLR357W, strain rsc2, stronger effect = lower value 0.99 | S. cerevisiae deletion strains, locus YLR370C, strain arc18, stronger effect = lower value 1 | S. cerevisiae deletion strains, locus YLR371W, strain rom2, stronger effect = lower value 0.991 | S. cerevisiae deletion strains, locus YLR384C, strain iki3, stronger effect = lower value 1 | S. cerevisiae deletion strains, locus YLR418C, strain cdc73, stronger effect = lower value 0.999 | S. cerevisiae deletion strains, locus YML016C, strain PPZ1, stronger effect = lower value 0.99 | S. cerevisiae deletion strains, locus YML032C, strain rad52, stronger effect = lower value 0.973 | S. cerevisiae deletion strains, locus YML120C, strain ndi1, stronger effect = lower value 1.02 | S. cerevisiae deletion strains, locus YML124C, strain tub3, stronger effect = lower value 0.987 | S. cerevisiae deletion strains, locus YMR058W, strain fet3, stronger effect = lower value 1.01 | S. cerevisiae deletion strains, locus YMR078C, strain ctf18, stronger effect = lower value 0.978 | S. cerevisiae deletion strains, locus YMR125W, strain sto1, stronger effect = lower value 1 | S. cerevisiae deletion strains, locus YMR129W, stronger effect = lower value 0.996 | S. cerevisiae deletion strains, locus YMR205C, strain PFK2, stronger effect = lower value 1.07 | S. cerevisiae deletion strains, locus YMR223W, strain ubp8, stronger effect = lower value 1.03 | S. cerevisiae deletion strains, locus YMR231W, strain pep5, stronger effect = lower value 1 | S. cerevisiae deletion strains, locus YMR263W, strain SAP30, stronger effect = lower value 0.982 | S. cerevisiae deletion strains, locus YMR307W, strain GAS1, stronger effect = lower value 1.06 | S. cerevisiae deletion strains, locus YNL067W, strain RPL9B, stronger effect = lower value 0.954 | S. cerevisiae deletion strains, locus YNL071W, strain lat1, stronger effect = lower value 1.01 | S. cerevisiae deletion strains, locus YNL128W, strain TEP1, stronger effect = lower value 0.985 | S. cerevisiae deletion strains, locus YNL183C, strain NPR1, stronger effect = lower value 0.999 | S. cerevisiae deletion strains, locus YNL209W, strain ssb2, stronger effect = lower value 1.01 | S. cerevisiae deletion strains, locus YNL233W, strain BNI4, stronger effect = lower value 0.963 | S. cerevisiae deletion strains, locus YNL248C, strain rpa49, stronger effect = lower value 1 | S. cerevisiae deletion strains, locus YNL250W, strain rad50, stronger effect = lower value 0.964 | S. cerevisiae deletion strains, locus YNL271C, strain bni1, stronger effect = lower value 0.971 | S. cerevisiae deletion strains, locus YNL298W, strain CLA4, stronger effect = lower value 0.978 | S. cerevisiae deletion strains, locus YNL307C, strain MCK1, stronger effect = lower value 0.985 | S. cerevisiae deletion strains, locus YNL322C, strain KRE1 (second series), stronger effect = lower value 1.03 | S. cerevisiae deletion strains, locus YNR049C, strain mso1, stronger effect = lower value 1 | S. cerevisiae deletion strains, locus YNR052C, strain pop2, stronger effect = lower value 0.993 | S. cerevisiae deletion strains, locus YOL006C, strain TOP1, stronger effect = lower value 0.995 | S. cerevisiae deletion strains, locus YOL012C, strain htz1 1.05 | S. cerevisiae deletion strains, locus YOL147C, strain pex11, stronger effect = lower value 0.988 | S. cerevisiae deletion strains, locus YOR001W, strain rrp6, stronger effect = lower value 0.965 | S. cerevisiae deletion strains, locus YOR061W, strain CKA2, stronger effect = lower value 0.96 | S. cerevisiae deletion strains, locus YOR069W, strain VPS5, stronger effect = lower value 0.998 | S. cerevisiae deletion strains, locus YOR070C, strain gyp1, stronger effect = lower value 1.01 | S. cerevisiae deletion strains, locus YOR080W, strain dia2, stronger effect = lower value 0.998 | S. cerevisiae deletion strains, locus YOR083W, strain WHI5, stronger effect = lower value 1.05 | S. cerevisiae deletion strains, locus YOR106W, strain vam3, stronger effect = lower value 1.06 | S. cerevisiae deletion strains, locus YOR136W, strain idh2, stronger effect = lower value 0.984 | S. cerevisiae deletion strains, locus YOR144C, strain elg1, stronger effect = lower value 0.985 | S. cerevisiae deletion strains, locus YOR184W, strain ser1, stronger effect = lower value 1.01 | S. cerevisiae deletion strains, locus YOR231W, strain MKK1, stronger effect = lower value 1.07 | S. cerevisiae deletion strains, locus YOR265W, strain rbl2, stronger effect = lower value 1.03 | S. cerevisiae deletion strains, locus YOR270C, strain vph1, stronger effect = lower value 1.03 | S. cerevisiae deletion strains, locus YOR290C, strain snf2, stronger effect = lower value 1.01 | S. cerevisiae deletion strains, locus YOR316C, strain cot1, stronger effect = lower value 0.981 | S. cerevisiae deletion strains, locus YPL051W, strain arl3, stronger effect = lower value 0.998 | S. cerevisiae deletion strains, locus YPL078C, strain atp4, stronger effect = lower value 1.01 | S. cerevisiae deletion strains, locus YPL106C, strain sse1, stronger effect = lower value 1.02 | S. cerevisiae deletion strains, locus YPL240C, strain hsp82, stronger effect = lower value 0.982 | S. cerevisiae deletion strains, locus YPL256C, strain CLN2, stronger effect = lower value 1.15 | S. cerevisiae deletion strains, locus YPR119W, strain clb2, stronger effect = lower value 0.986 | S. cerevisiae deletion strains, locus YPR141C, strain kar3, stronger effect = lower value 0.974 | S. cerevisiae deletion strains, locus YPR163C, strain tif3, stronger effect = lower value 0.986 | S. cerevisiae deletion strains, locus YPR167C, strain met16, stronger effect = lower value 0.989 | S. cerevisiae deletion strains, strain wtn01, stronger effect = lower value 0.995 | S. cerevisiae strains, strain wild type, stronger effect = lower value 0.986
